# According to the supplement of paper PMC6522484:
# ± gives the standard deviation of the averaged measurements.
# Legend:
# DLD1 [1] = test: cell viability (CellTiter-Glo) relative to plate median (fraction of plate median); higher = more viable cells; conditions: 5 µM; treatment time 24 h; reporter: 7TFP
# Procedure, shortened: (§1)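 For this screen, colorectal cancer cell lines carrying stable lentiviral TCF/Wnt firefly luciferase reporters, either 7TFP or TCF4/Wnt, were seeded into 384-well plates. A day's wait of 24 h preceded addition of library compounds at a final 5 µM, which stayed on the cells for 24 h. Firefly luciferase or CellTiterGlo luminescence, read on parallel plates, was normalised to the plate median per well, and the reported value is the mean of two independent replicates.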
# HCT116 = test: as above; conditions: 5 µM; treatment time 24 h; reporter: TCF4/Wnt
# Procedure, shortened: as §1
# SW480 [2] = test: as above; conditions: 5 µM; treatment time 24 h; reporter: 7TFP
# Procedure, shortened: as §1
# DLD1 [3] = test: TCF/Wnt firefly luciferase reporter signal relative to plate median (fraction of plate median); higher = higher Wnt reporter signal; conditions: 5 µM; treatment time 24 h; reporter: 7TFP
# Procedure, shortened: as §1
# SW480 [4] = test: as above; conditions: 5 µM; treatment time 24 h; reporter: 7TFP
# Procedure, shortened: as §1
Compound,cell viability (DLD1 [1]),cell viability (HCT116),cell viability (SW480 [2]),TCF/Wnt firefly luciferase reporter signal (DLD1 [3]),TCF/Wnt firefly luciferase reporter signal (SW480 [4])
COC1=C[C@@H]2[C@@H]3Cc4ccc(OC)c(O)c4[C@]2(CCN3C)CC1=O,0.973 ± 0.0085,0.925 ± 0.017,0.987 ± 0.033,1.03 ± 0.11,0.997 ± 0.16
CCOC(=O)c1cncn1[C@H](C)c1ccccc1,1.04 ± 0.035,0.987 ± 0.018,0.9905 ± 0.0078,0.965 ± 0.013,0.995 ± 0.022
C/C=C/[C@H]1O[C@@](O)([C@@H](C)[C@H](O)[C@H](C)[C@H]2OC(=O)/C(OC)=C/C(C)=C/[C@@H](C)[C@@H](O)[C@@H](C)[C@@H](O)[C@H](C)C/C(C)=C/C=C/[C@@H]2OC)C[C@@H](O[C@H]2C[C@@H](O)[C@H](OC(N)=O)[C@@H](C)O2)[C@@H]1C [Concanamycin B],0.935 ± 0.0085,0.941 ± 0.011,1.05 ± 0.014,0.9065 ± 0.0064,1.05 ± 0.042
C/C=C(\C)C(=O)O[C@H]1C[C@@H](OC(C)=O)[C@@]2(C(=O)OC)CO[C@H]3[C@@H](O)[C@@](C)([C@]45O[C@@]4(C)[C@H]4C[C@@H]5O[C@@H]5OC=C[C@@]54O)[C@H]4[C@]1(CO[C@]4(O)C(=O)OC)[C@@H]32,0.998 ± 0.017,0.999 ± 0.087,0.959 ± 0.051,0.973 ± 0.052,0.962 ± 0.04
C=CC[C@]1(O)CC[C@H]2[C@@H]3CCC4=CC(=O)CCC4=C3C=C[C@@]21C,1.11 ± 0.16,0.961 ± 0.052,0.963 ± 0.081,0.945 ± 0.078,0.9875 ± 0.00071
NCC(CC(=O)O)c1ccc(Cl)cc1 (stereo not given),0.998 ± 0.088,0.9975 ± 0.0035,1.03 ± 0.028,0.897 ± 0.1,1.02 ± 0.12
CC[C@H]1CN2CC[C@H]1C[C@@H]2[C@@H](O)c1ccnc2ccc(OC)cc12,0.997 ± 0.0042,1.07 ± 0.05,1.06 ± 0.064,1.08 ± 0.24,1.06 ± 0.071
C[C@]12CC[C@H]3[C@@H](CC[C@]4(O)C[C@@H](O)CC[C@]34C=O)[C@@]1(O)CC[C@@H]2C1=CC(=O)OC1,0.579 ± 0.021,0.502 ± 0.12,0.746 ± 0.046,0.226 ± 0.12,0.58 ± 0.054
CC[C@H](C)[C@H]1O[C@]2(C=C[C@@H]1C)C[C@@H]1C[C@@H](C/C=C(\C)[C@@H](O[C@H]3C[C@H](OC)[C@@H](O[C@H]4C[C@H](OC)[C@@H](O)[C@H](C)O4)[C@H](C)O3)[C@@H](C)/C=C/C=C3\CO[C@@H]4[C@H](O)C(C)=C[C@@H](C(=O)O1)[C@]34O)O2.CO[C@H]1C[C@H](O[C@H]2[C@H](C)O[C@@H](O[C@@H]3/C(C)=C/C[C@@H]4C[C@@H](C[C@]5(C=C[C@H](C)[C@@H](C(C)C)O5)O4)OC(=O)[C@@H]4C=C(C)[C@@H](O)[C@H]5OC/C(=C\C=C\[C@@H]3C)[C@]54O)C[C@@H]2OC)O[C@@H](C)[C@@H]1O,0.893 ± 0.083,0.931 ± 0.0028,1.01,0.977 ± 0.089,0.987 ± 0.033
O=C1CC[C@@]2(O)[C@H]3Cc4ccc(O)c5c4[C@@]2(CCN3CC2CC2)[C@H]1O5,1.02 ± 0.093,0.914 ± 0.19,1.04 ± 0.035,0.985 ± 0.12,1.03 ± 0.028
CNC(=O)Oc1ccccc1OC(C)C,0.98 ± 0.0071,0.983 ± 0.0042,0.986 ± 0.014,0.913 ± 0.19,1.01 ± 0.016
CC(C)C[C@H](CN)CC(=O)O,1.03 ± 0.073,1.05 ± 0.1,1.04 ± 0.014,1.09 ± 0.064,0.936 ± 0.011
CC1=C2[C@H]3OC(=O)[C@@H](C)[C@@H]3CC[C@@]2(C)C=CC1=O,1.08 ± 0.15,1.06 ± 0.078,1.03 ± 0.043,0.968 ± 0.026,1.06 ± 0.12
CC(C)=CC1C(C(=O)OCc2cccc(Oc3ccccc3)c2)C1(C)C (stereo not given),0.971 ± 0.02,1.02 ± 0.037,0.985 ± 0.035,0.988 ± 0.1,0.979 ± 0.0042
COc1cc([C@@H]2c3cc4c(cc3[C@H](O)[C@H]3COC(=O)[C@@H]23)OCO4)cc(OC)c1OC,1.04 ± 0.1,0.774 ± 0.025,1.22 ± 0.11,0.819 ± 0.052,0.887 ± 0.057
CO[C@H]1C[C@H](O[C@H]2CC[C@@]3(C)[C@H](CC[C@@H]4[C@@H]3CC[C@]3(C)[C@@H](C5=CC(=O)OC5)[C@@H](OC(C)=O)C[C@]43O)C2)O[C@@H](C)[C@@H]1O,1.26 ± 0.028,0.486 ± 0.31,1.31 ± 0.13,0.123 ± 0.13,0.171 ± 0.12
Cc1ccc(C[N+](C)(C)C)o1,1 ± 0.026,1.025 ± 0.0071,1.02 ± 0.014,0.864 ± 0.012,0.903 ± 0.027
COc1ccc(OC)c(C(O)C(C)N)c1 (stereo not given),0.976 ± 0.1,0.974 ± 0.037,0.926 ± 0.029,0.976 ± 0.031,1.13 ± 0.11
CSc1nc(NC(C)C)nc(NC(C)C)n1,0.9725 ± 0.0035,0.92 ± 0.11,1 ± 0.014,1.06,1.07 ± 0.014
COc1cc2c(cc1O)C[C@H]1c3c(cc(O)c(OC)c3-2)CCN1C,1.02 ± 0.095,1.06 ± 0.086,1.12 ± 0.13,0.882 ± 0.033,1.01 ± 0.17
CC(=O)O[C@@H]1C[C@@]2(C)[C@H](c3ccoc3)C[C@H]3O[C@]32[C@]2(C)C(=O)C(O)=C3C(C)(C)C(=O)C=C[C@]3(C)[C@@H]12,0.901 ± 0.044,0.824 ± 0.14,1.09 ± 0.12,0.888 ± 0.03,0.831 ± 0.19
COc1ccc2c(c1O)-c1c(OC)c(OC)cc3c1[C@H](C2)N(C)CC3,0.993 ± 0.067,1.055 ± 0.0071,1 ± 0.035,0.885 ± 0.089,0.926 ± 0.012
COc1ccc2c(c1)[nH]c1c(C)nccc12,0.98 ± 0.028,0.904 ± 0.04,0.964 ± 0.036,0.623 ± 0.067,0.625 ± 0.097
O=C1C=C2C=C[C@@H]3C[C@@]2(O1)[C@H]1CCCCN31,1.1 ± 0.057,1.11 ± 0.064,1.02 ± 0.063,1.01 ± 0.023,0.988 ± 0.013
CN1C(=O)CCS(=O)(=O)C1c1ccc(Cl)cc1 (stereo not given),1.01 ± 0.033,1.02 ± 0.014,0.946 ± 0.15,0.984 ± 0.023,1.04 ± 0.093
CC[C@@]1(O)C(=O)OCc2c1cc1n(c2=O)Cc2cc3ccccc3nc2-1,0.91 ± 0.094,0.292 ± 0.067,0.925 ± 0.041,1.01 ± 0.12,0.911 ± 0.016
COc1ccc(C(CN(C)C)C2(O)CCCCC2)cc1 (stereo not given),1.06 ± 0.014,0.972 ± 0.035,1.03 ± 0.044,0.924 ± 0.069,0.907 ± 0.029
